Structures can show the parent of a compound that is named as a salt.
test system: Clostridium sporogenes DSM 1664; experiment: growth (OD595) fold change vs plate DMSO controls (fold change (ratio)); higher = more growth; conditions: incubation time: 27 h, anaerobic, 37 °C
In short: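 The measure reported is growth, taken as fold change against the median of DMSO controls on the same plate. Anaerobic mGAM cultures in 96-well plates (27 h, 37 °C) were read at 595 nm, blank-subtracted, corrected for compound background using 20 µM compound solutions in water, and multiplied by a calibration factor of 5 to give OD. Any fold change above 1.5 became NA, and 2 biological replicates were averaged.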

SMILES | growth
CC(C)(C)NC[C@H](O)c1ccc(O)c(CO)c1 [Levalbuterol hydrochloride] (20 µM) | 0.932
C[N+]1(CCCCC[N+]2(C)CCCC2)CCCC1 [Pentolinium bitartrate] (20 µM) | 0.933
O=C1c2cccc(O)c2C(=O)c2c(O)cccc21 [Danthron] (20 µM) | 0.931
O=C(N/N=C/c1ccc([N+](=O)[O-])o1)c1ccc(O)cc1 [Nifuroxazide] (20 µM) | 1.11
COC(=O)Nc1nc2cc(Sc3ccccc3)ccc2[nH]1 [Fenbendazole] (20 µM) | 1
CN(C)CCOC(c1ccccc1)c1ccccc1.Cn1c(=O)c2[nH]c(Cl)nc2n(C)c1=O [Dimenhydrinate] (20 µM) | 0.99
CCc1ccc(C(=O)C(C)CN2CCCCC2)cc1 (configuration not stated) [Eperisone Hydrochloride] (20 µM) | 1.04
CC12CC3CC(C)(C1)CC(N)(C3)C2 [Memantine hydrochloride] (20 µM) | 1.01
COc1ccc2[nH]cc(CCNC(C)=O)c2c1 [Melatonin] (20 µM) | 0.916
CCC(=O)O[C@]1(C(=O)CCl)[C@@H](C)C[C@H]2[C@@H]3CCC4=CC(=O)C=C[C@]4(C)[C@@]3(F)[C@@H](O)C[C@@]21C [Clobetasol propionate] (20 µM) | 1.36
CC[C@@H](CO)NCCN[C@@H](CC)CO [Ethambutol dihydrochloride] (20 µM) | 0.97
CC(=O)CC(c1ccc([N+](=O)[O-])cc1)c1c(O)c2ccccc2oc1=O (configuration not stated) [Acenocoumarol] (20 µM) | 0.894

Source: the supplement of paper PMC12494721
